Screens (PubChem)
HttQ103 aggreg: qHTS Multiplex Assay to Identify Dual Action Probes in a Cell Model of Huntington: Aggregate Formation (GFP); PC12 HttQ103-GFP aggregates, Acumen cytometry, 40 h; Potency, µM (top dose mostly 46.1 µM), inactives show at the top dose activity change, negative = inhibition, actives largely listed as inhibitors; 220,000 tested, 1.1% active; AID 1688, 2009; further: on the % scale 0 is the no-effect control and ±100 the full control effect; nearly all actives have a fitted effect of over 60% in size
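Steps: seed 1500 PC12 HTTQ103-GFP cells/well; add tebufenozide, 100 nM final; add compound titration; add ATPLite reagent; quantify GFP aggregates by laser scanning cytometry.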
HTT ATP protect: qHTS Multiplex Assay to Identify Dual Action Probes in a Cell Model of Huntington: Cytoprotection (ATP); PC12 HTT-Q103 induced, cytoprotection, ATP luminescence, 40 h; Potency, µM (highest dose often 56.4 µM), for inactives: cytoprotection (ATP increase), most hits filed as activators; 230,000 tested, 0.14% active; further: % of control where 0% means no effect; nearly all actives have a fitted effect of over 45% in size
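PC12 cells stably carrying ecdysone-inducible Htt exon 1 (Q103)–GFP were induced with 100 nM tebufenozide (final) alongside library compounds in a dose series. Cytoprotection was scored as retained ATP by ATPlite luminescence.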
ERK EGF inh: qHTS Assay for Inhibitors of the ERK Signaling Pathway using a Homogeneous Screening Assay; Stimulation with EGF; HEK293-V1b, EGF-stimulated phospho-ERK AlphaScreen; 130,000 tested, 0.41% active; Potency, µM (series often up to 11.5 µM), inactives show top-dose activity change, negative = inhibition, hits mostly inhibitors;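 further: plate controls were stimulated vehicle wells for no effect and unstimulated vehicle basal for full effect; nearly all actives have a fitted effect of over 55% in size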
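Concentration-response of compounds against EGF-driven ERK phosphorylation in V1b-expressing HEK293 cells; 30 min preincubation, 5 min EGF, AlphaScreen detection; Normalized to DMSO basal and 25 nM EGF.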
Numbers without * were called inactive; ? = inconclusive; . = no result given; ! = not active in a repeat; [ ] = another dose, or the depositor's remark. A selection: hits, their analogues and other compounds. The true share with any hit is near 1.4%. The call rests on the fitted dose curve; in most records, active means well fitted curve in the direction sought with a large enough effect; inconclusive means small, poorly fitted or top-dose-only effect, or another doubt; inactive means no such curve, though single readings can be large; an effect the other way counts as inactive or inconclusive. Potency means the concentration at half of the fitted maximal effect.

SMILES	HttQ103 aggreg	HTT ATP protect	ERK EGF inh
O=C(Nc1nnc(-c2ccccc2Cl)o1)c1ccc(S(=O)(=O)N2CCCCCC2)cc1	10µM*	-65%	.
C=CC[C@@H]1C=C[C@H](O/N=C2\c3cc(OC)ccc3O[C@H](c3cccc(OC)c3)[C@H]2O)[C@H](CO)O1	.	-5%[10 µM]	.
COc1ccc(-c2nc3cnc(N4CCN(C)CC4)nc3n(CCC#N)c2=O)cc1	.	-41%	?
C[C@@H](Cc1ccccc1)Nc1ncnc2c1ncn2[C@@H]1O[C@@H](CO)[C@H](O)[C@@H]1O	.	3%[1.9 µM]	.
CCCCN(CCCC)S(=O)(=O)c1ccc(NC(=O)c2cccs2)cc1	13µM*	9%[10 µM]	.
CCCCC(CC)CNCC(CC)CCCC (configuration not stated)	.	-9%	.
Cc1occc1C(=O)N1CCN(c2ccc(Cl)c(Cl)c2)CC1	11µM*	6%[10 µM]	.
CCCCn1nnc(NC(=O)c2sc3cc(Cl)ccc3c2Cl)n1	0.63µM*	-2%	.
COC(=O)N1CCC[C@@]2(CCN(C(=O)Nc3ccc(OC)cc3)C2)C1	.	20%	-5%
Cc1cc2ncn(/N=C/c3ccc([N+](=O)[O-])s3)c2cc1C	21%	1%[10 µM]	5%
COc1ccc(/C=C/C(=O)c2cc(O)ccc2O)cc1	.	5µM*	?
COc1ccccc1NC1=C(NC(C)=O)C(=O)c2ccccc2C1=O	28%	13%[10 µM]	?
O=[N+]([O-])c1ccc2c(c1)Cc1cc(N=Cc3ccc4c(c3)OCO4)ccc1-2	.	7%[10 µM]	.
Oc1ccc(Nc2nc(N3CCCC3)c3ccccc3n2)cc1	-23%	-99%[10 µM]	.
CCCCC/C=C\C/C=C\CCCCCCCC(=O)NCCc1ccc(O)c(O)c1	.	15%	-9%
Cc1nc(NC2CCCCC2)c2nc(-c3ccccc3)n(CC3CCN(C)CC3)c2n1	.	-63%	-3%
COc1ccc(-n2c(=O)c(CCc3ccccc3)nc3cnc(N4CCOCC4)nc32)cc1	.	-46%	.
NCCC[C@@H](CC(=O)N[C@@H]1CCCC[C@H]1C(=O)N[C@H](CC(=O)N[C@@H](CCC(=O)O)CC(=O)O)Cc1c[nH]c2ccccc12)NC(=O)C[C@H](Cc1ccccc1)NC(=O)[C@@H]1CCCC[C@H]1N	.	16%[1.9 µM]	-15%
CC1=NN(c2ccccc2)C(=O)/C1=C/N(C)C	-9%[9.22 µM]	-4%[10 µM]	8%[57.5 µM]
CNC1=CN(O)C(c2ccccc2)=c2cc(Cl)ccc2=N1	-7%	?	.
Cc1nc(N=Nc2cc(S(=O)(=O)O)ccc2S(=O)(=O)O)c(COP(=O)(O)O)c(C=O)c1O	.	-5%	-13%
COc1cccc(/C=N/Nc2snc(SC)c2C#N)c1O	11µM*	.	-6%
CO[C@]12C(COC(N)=O)C3=C(C(=O)C(C)=C(N)C3=O)N1CC1NC12 (some centres not stated)	13µM*	-289%	23%
CN(C)c1ccnc2c[cH-]cc12.[Fe].c1ccc(-[c-]2[c-](-c3ccccc3)[c-](-c3ccccc3)[c-](-c3ccccc3)[c-]2-c2ccccc2)cc1 (configuration not stated)	14%[9.22 µM]	-38%[10 µM]	3.2µM*
Cn1c(N)c(C(=O)COC(=O)c2cc(-c3ccco3)nc3ccccc23)c(=O)n(C)c1=O	2%	-39%	9%
SMILES	HttQ103 aggreg	HTT ATP protect	ERK EGF inh
CC(C)[C@H](O)C1=CCCCC1=O	.	1%	7%
CN1CCN(C(=S)c2cn(Cc3ccccc3F)c3ccccc23)CC1	-11%	?	-5%
C[n+]1cc2c3c(ccc2c2ccc4cc5c(cc4c21)OCO5)OCO3	6.3µM*	-98%	25µM*!
[O-][N+](CCO)(CCO)c1ncnc2nc[nH]c12	.	-5%[10 µM]	.
COC(=O)N1[C@H](C)C=C[C@]1(Cc1ccccc1)C(=O)NCc1ccc(N(C)C)cc1	.	-50%	-3%
COc1ccc(S(=O)(=O)CCC(=O)O)cc1	2.2µM*	-28%	.
CCN1/C(=C/c2ccc3cc(C)cc(C)c3[n+]2CC)Sc2cc(C)ccc21	?	-50%[10 µM]	?
O=C(Cc1cccs1)N/N=C\c1ccc([N+](=O)[O-])s1	?	-108%	4%
O=Nc1c(-c2c(O)[nH]c3cc(Br)ccc23)[nH]c2ccccc12	.	.	28µM*
CN(C)c1ccc(/C=C/c2cc[n+]([O-])cc2)cc1	7%	-13%	.
Cc1ccc(N2CCN(CCC(=O)O)CC2)cc1	.	12%[10 µM]	.
C=CCOC(=O)C(C(C)=O)C(NC(=O)OC)c1cccc(F)c1 (configuration not stated)	.	7%[10 µM]	.
